Screening data as filed in PubChem.
FLuc counter: counter-screen for miR-21 project: firefly luciferase inhibitors or activators; Potency, µM (top dose mostly 57.5 µM), for inactives: top-dose activity change, negative = inhibition, usual class: inhibitors; AID 588342; actives 6.9% (n = 360,000); purified FLuc, Km substrates, luminescence inhibition;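 also: plate controls were vehicle for no effect and reference inhibitor for full effect; nearly all actives have a fitted effect of over 55% in size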
Target sequence (P08659 whole entry, looked up): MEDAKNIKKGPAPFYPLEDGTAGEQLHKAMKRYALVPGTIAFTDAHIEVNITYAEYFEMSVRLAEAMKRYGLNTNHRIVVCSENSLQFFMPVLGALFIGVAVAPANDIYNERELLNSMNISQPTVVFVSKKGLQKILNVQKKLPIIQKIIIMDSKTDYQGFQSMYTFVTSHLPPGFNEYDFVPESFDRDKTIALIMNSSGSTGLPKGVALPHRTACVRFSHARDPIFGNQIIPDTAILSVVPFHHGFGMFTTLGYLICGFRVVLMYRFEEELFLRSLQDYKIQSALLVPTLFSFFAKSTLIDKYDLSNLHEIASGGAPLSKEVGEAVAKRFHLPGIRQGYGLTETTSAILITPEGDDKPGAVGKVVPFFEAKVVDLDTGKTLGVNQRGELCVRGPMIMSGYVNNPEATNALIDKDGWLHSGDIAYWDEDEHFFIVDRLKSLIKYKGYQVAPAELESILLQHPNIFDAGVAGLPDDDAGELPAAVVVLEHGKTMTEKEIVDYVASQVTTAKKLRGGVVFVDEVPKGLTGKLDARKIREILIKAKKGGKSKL
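Purified P. pyralis luciferase (10nM final) with 10uM D-luciferin and 10uM ATP (Km levels) in 50mM Tris acetate pH 7.5, 10mM Mg acetate, 0.01% Tween-20, 0.05% BSA; qHTS 6-point titration, ~60 µM downward; luminescence read.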
Rab9 promoter act: Rab9 promoter activation. actives 2.8% (n = 320,000). AID 485297. Potency, µM (titrated, usually from 9.22 µM), for the others: top-dose activation, negative = inhibition, usual class: activators. Huh7 Rab9 promoter-luciferase reporter, luminescence, 24 h; also: % of control where 0% means no effect; nearly all actives have a fitted effect of over 60% in size
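Using Huh7 cells stably transfected with Rab9 promoter–luciferase, compounds were incubated 24 h at 37 °C, 5% CO2; luciferase luminescence was read 10 min after reagent addition.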
KinaseGlo FLuc: counter-screen: inhibitors of Kinase-Glo firefly luciferase. Kinase-Glo luciferase, ATP luminescence, 8 min. Potency, µM (titrated, usually from 38.3 µM), for the others: at the top dose activity change, negative = inhibition, usual class: inhibitors. actives 0.28% (n = 200,000); also: % is scaled to controls: 0 for no effect and ±100 for the full control effect; nearly all actives have a fitted effect of over 60% in size
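Kinase-Glo luciferase light output from ATP and luciferin was measured with 10 uM ATP, within the enzyme's linear range. Buffer: 50 mM imidazole pH 7.2, 50 mM KCl, 7 mM MgCl2, 0.01% Tween 20, 0.05% BSA; luminescence read after 8 min at ambient temperature.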
ELG1 genotox: inducers of genotoxicity in HEK293T ELG1-luciferase cells | HEK293T ELG1-luciferase reporter, luminescence, 16 h | Potency, µM (titrated, usually from 46 µM), without a hit: at the top dose activity change, positive = activation, usual class: activators | actives 1.3% (n = 330,000) | AID 504466; also: % of control where 0% means no effect; nearly all actives have a fitted effect of over 60% in size
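DMSO vehicle served as control against compound-treated ELG1-luciferase HEK293T cells; exposure lasted 16 hr at 37 °C and 5% CO2, followed by ONE-Glo luminescence detection after 30 min.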
SMN2 splice enh: increases expression of the SMN2 splice variant. AID 1458. Potency, µM (series often up to 46.1 µM), for the others: at the highest dose activity change, positive = activation, usual class: activators. actives 2.8% (n = 210,000). HEK293 SMN2-luciferase splicing reporter, luminescence, 30-36 h; also: % of control where 0% means no effect; nearly all actives have a fitted effect of over 55% in size
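qHTS luciferase splicing reporter: luminescence rises when SMN2 exon 7 is included in transfected HEK293 cells. Compound exposure lasted 30-36 h at 37C, with 4.5 mM final sodium butyrate as control, followed by a ONE-Glo read.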
NPC1 promoter act: activators of NPC1 promoter | AID 485313 | Huh7 NPC1 promoter luciferase reporter, 24 h | actives 2.4% (n = 320,000) | Potency, µM (series often up to 9.22 µM), without a hit: top-dose activation, hits mostly activators; also: % of control where 0% means no effect; nearly all actives have a fitted effect of over 60% in size
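Compounds in DMSO were transferred onto Huh7 NPC1-luciferase reporter cells pre-incubated 2 h; after 24 h at 37 °C, Amplite reagent was dispensed and luminescence recorded 10 min later.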
* marks the source's active call; other numbers are inactive results; ? = inconclusive; / = not tested or not shown; [ ] = remark or other dose. Sampled rows, rich in hits. Any-hit rate of the full collection: about 7.5%. Calls follow the shape of the dose curve; as a rule, active = well fitted curve in the direction sought with a large enough effect; inconclusive = small, poorly fitted or top-dose-only effect, or another doubt; inactive = no such curve, though single readings can be large; an effect the other way counts as inactive or inconclusive. Potency is read from the fitted curve at half-maximal effect.

SMILES	FLuc counter	Rab9 promoter act	KinaseGlo FLuc	ELG1 genotox	SMN2 splice enh	NPC1 promoter act
Clc1ccc(CO/N=C2\CCCc3nonc32)cc1	?	19%	3%	7%	12%	20%
COc1ccc(C(=O)Nc2cccc(/C=C/c3nc4ccccc4c(=O)[nH]3)c2)cc1	?	3.2µM*	/	-4%	/	27%
Cc1ccc(NC(=O)Nc2ncnc3nc[nH]c23)cc1	12µM*	2.8µM*	/	?	/	3.5µM*
COc1ccc(-c2csc(N3N=C(C)C(C)C3=O)n2)cc1 (stereo not given)	8.5µM*	4.5µM*	-4%	9%	?	?
COc1ccc(N2CC(NC(=O)/C=C\c3ccc4c(c3)OCO4)CC2=O)cc1 (stereo not given)	-13%	/	/	/	/	/
CCOC(=O)CSc1nc2ccccc2c(=O)n1C	0%	-6%	-2%	0%	?	-3%
Cc1ccc(S(=O)(=O)c2nc(-c3cccc(Cl)c3)oc2NCc2ccccc2)cc1	-4%	/	/	/	-1%	/
C/C(=N/O)c1ccccn1	0%	-3%	3%	-2%	7%	2%
Cc1ccc2c(c1)N=C(c1ccc(Cl)cc1)CO2	1.7µM*	2.5µM*	?	?	22µM*	3.5µM*
CC(=O)c1ccc(NC(=O)CSc2nccn2C2CCCC2)cc1	-12%	/	/	/	/	/
Cc1nc(NC(=O)c2oc3ccccc3c2C)sc1C(=O)N(C)C	11µM*	2.8µM*	-11%	?	10µM*	?
O=C(Nc1cc(NC(=O)c2ccccc2Cl)ccc1Cl)c1ccccc1	12µM*	/	/	/	24%	/
CCc1cccc(CC)c1NC(=O)C(Cc1ccccc1)NS(=O)(=O)c1cccc2nsnc12 (stereo not given)	-10%	/	/	/	-1%	/
O=C(NC(=S)Nc1cccnc1)c1cc2ccccc2o1	6.7µM*	26%	-11%	?	/	22%
O=C(COC(=O)C12CC3CC(CC(O)(C3)C1)C2)NCCc1ccc(Cl)cc1	-6%	-1%	1%	4%	-14%	-3%
COc1cccc(-c2ocnc2C(=O)Nc2ccc3c(c2)CCC3)c1	19µM*	9%	/	16%	/	-1%
CC(=O)c1ccc2c(c1)C1C=CCC1C(c1ccncc1)N2 (stereo not given)	17µM*	10%	-8%	5%	15%	26%
COc1ccc2oc(C(=O)OC(C)C(=O)N3C(C)CCCC3C)c(C)c2c1 (stereo not given)	/	/	/	-7%	/	/
Cc1ccccc1NC(=S)N/N=C/c1ccc(O)cc1O	2.4µM*	26%	/	?	/	?
O=C(CCCCCNC(=O)N1CCn2c1nc1ccccc12)NCc1ccccc1	?	-2%	/	-1%	/	0%
Cn1cnc2cc(NCc3ccccc3O)ccc21	?	4%	/	16%	/	20%
O=C(O)/C=C/C(=O)Nc1ccc(-n2nccc2C(F)(F)F)cc1	17µM*	9%	/	1%	/	-1%
Cc1ccc(Cc2nc3ccccc3[nH]2)cc1	-19%	0%	/	-2%	/	0%
CC1CCN(c2nc3ccc(C(=O)NCc4ccccc4)cc3s2)CC1	12µM*	/	/	/	-24%	/
CCC(C)OC(=O)c1[nH]c2c(c1C)C(=O)CC(c1ccc(N(C)C)cc1)C2 (stereo not given)	11µM*	3.2µM*	-4%	?	24%	?
SMILES	FLuc counter	Rab9 promoter act	KinaseGlo FLuc	ELG1 genotox	SMN2 splice enh	NPC1 promoter act
Cc1ccc(/C=N/Nc2ccc(F)cc2F)s1	13µM*	?	/	?	/	1.6µM*
O=C(Nc1ccccc1)C1COc2ccccc2O1 (stereo not given)	-15%	10%	/	16%	/	25%
CCOC(=O)c1ccccc1NC(=O)/C=C/C(=O)O	12%	-1%	-1%	-1%	2%[1.84 µM]	-4%
C(=N\Nc1nc(-c2ccccc2)cs1)/c1ccco1	2.7µM*	3.2µM*	2%	?	14µM*	2.8µM*
O=C(COc1ccccc1Br)NC(=O)NC1CCCC1	12µM*	2.8µM*	/	?	/	27%
CCOC(=O)c1c(C)[nH]c(C(=O)OCc2ccccc2)c1C	2.1µM*	0.63µM*	/	1.8µM*	/	1.3µM*
O=C(COC(=O)c1cnccn1)c1cccc([N+](=O)[O-])c1	-1%	-8%	/	-3%	/	12%
COc1cc(Cl)ccc1OCc1cc(C(=O)NCC(C)c2ccccc2)no1 (stereo not given)	21µM*	2%	/	-2%	/	-2%
N/C(=N\OC(=O)c1cccc2ccccc12)c1cccnc1	12µM*	28%	-5%	?	/	20%
O=C(CCc1ccccc1)Nc1ccc2ccccc2n1	6.7µM*	1.1µM*	-2%	?	13µM*	3.2µM*
Cc1[nH]c2ccccc2c1C(=O)/C=C\c1ccccc1Cl	6µM*	?	-4%	?	?	?
COc1ccc(-c2cc(=O)oc3cc(OCC(=O)N(C)C)ccc23)cc1	-1%	-37%	/	2%	/	-3%
COc1ccc(OCC(=O)Nc2cc(-c3nc4ccccc4o3)ccc2Cl)cc1	4%	/	/	/	14%	/
CC(=O)Nc1nc(-c2ccc3ccccc3c2)cs1	1.3µM*	1.1µM*	/	?	/	0.63µM*
Cc1cc(/C=N/O)c(C)n1-c1ccccc1	17µM*	17%	0%	9%	5%[1.84 µM]	8%
O=C1NC(=S)S/C1=C/c1ccc(N2CCOCC2)o1	9.5µM*	11%	?	15%	-26%	11%
COc1ccccc1OC(C)C(=O)Nc1c(C(=O)c2ccc(Cl)cc2)oc2ccccc12 (stereo not given)	1%	/	/	/	?	/
O=C(Nc1cccc(-c2nc3ccccc3[nH]2)c1)c1ccccc1F	11µM*	/	/	/	-18%	/
O=c1oc2cc(OCc3c(F)cccc3Cl)ccc2cc1-c1ccccn1	1%	-1%	1%	1%	-27%	0%
Fc1ccc(C2=Nn3c(nnc3-c3n[nH]c4c3CCC4)SC2)cc1	1%	-4%	-6%	18µM*	20µM*	-2%
O=S(=O)(Nc1cccc(-c2ccc(N3CCCCC3)nn2)c1)c1cccc(F)c1	2.4µM*	/	/	/	/	/
COc1ccc2c(=O)c(CC(=O)O)coc2c1	/	/	-1%	/	4%	/
Cc1nc2ccc(S(=O)(=O)N(CC(=O)Nc3cccc(C)c3C)Cc3ccccc3)cc2s1	1%	/	/	/	/	/
COc1cccc(CNC(=O)C2CCCN(c3nn4cc(-c5ccc(C)cc5)nc4s3)C2)c1 (stereo not given)	7.6µM*	/	/	/	/	/
